The whole screen tested about 310,000 compounds, of which about 14,000 (4.5%) showed an effect of 50% or more. The effect is printed as a negative number. The sample holds strong results, similar compounds and a random draw of the others, so the mix is not that of the screen.
These compounds were tested against human ether-à-go-go-related gene (hERG) potassium channel (human, UniProt Q12809) (assay: primary screen, population patch clamp on CHO cells stably expressing hERG; higher = less effect of the substance).
Sequence of human ether-à-go-go-related gene (hERG) potassium channel (Q12809 whole entry, looked up): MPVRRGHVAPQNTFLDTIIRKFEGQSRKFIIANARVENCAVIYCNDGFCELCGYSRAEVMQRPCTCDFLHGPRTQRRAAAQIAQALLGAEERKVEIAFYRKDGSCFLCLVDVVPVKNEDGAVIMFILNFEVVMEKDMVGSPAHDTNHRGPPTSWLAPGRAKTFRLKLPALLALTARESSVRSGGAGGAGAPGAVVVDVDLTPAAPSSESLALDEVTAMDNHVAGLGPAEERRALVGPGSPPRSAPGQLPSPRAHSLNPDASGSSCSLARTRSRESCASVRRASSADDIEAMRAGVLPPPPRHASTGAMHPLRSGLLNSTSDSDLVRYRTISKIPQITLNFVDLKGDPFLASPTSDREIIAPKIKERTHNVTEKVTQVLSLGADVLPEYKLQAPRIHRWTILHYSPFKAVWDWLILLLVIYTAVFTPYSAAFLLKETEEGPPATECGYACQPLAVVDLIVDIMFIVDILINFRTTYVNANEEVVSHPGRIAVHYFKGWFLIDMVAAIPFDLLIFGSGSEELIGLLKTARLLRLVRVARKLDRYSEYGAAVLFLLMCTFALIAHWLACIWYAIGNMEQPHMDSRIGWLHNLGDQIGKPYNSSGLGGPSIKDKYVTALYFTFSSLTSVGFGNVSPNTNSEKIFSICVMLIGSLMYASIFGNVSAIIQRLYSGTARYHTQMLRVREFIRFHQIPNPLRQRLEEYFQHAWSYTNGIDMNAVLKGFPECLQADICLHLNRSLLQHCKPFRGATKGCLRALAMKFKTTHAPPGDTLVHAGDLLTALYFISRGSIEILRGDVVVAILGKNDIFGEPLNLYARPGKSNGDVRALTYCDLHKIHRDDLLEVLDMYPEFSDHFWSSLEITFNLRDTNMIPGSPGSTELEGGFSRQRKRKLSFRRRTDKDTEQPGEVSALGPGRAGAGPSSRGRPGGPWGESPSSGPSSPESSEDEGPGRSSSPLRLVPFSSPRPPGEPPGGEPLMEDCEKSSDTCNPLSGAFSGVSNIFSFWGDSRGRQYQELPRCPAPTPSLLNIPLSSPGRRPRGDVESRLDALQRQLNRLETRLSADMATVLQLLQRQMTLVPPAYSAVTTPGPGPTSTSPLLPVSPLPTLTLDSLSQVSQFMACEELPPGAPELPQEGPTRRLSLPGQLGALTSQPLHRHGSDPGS
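Note: peak tail current of the secondary pulse compared with the same well before compound.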

| Structure (SMILES) | hERG current change (%, negative = inhibition) at 10uM |
| --- | --- |
| CCc1ccc(OCC(O)CN2CCN(CCO)CC2)cc1.Cl (stereo not shown) | -15.3% |
| CC(Oc1ccc(Br)cc1)C(=O)Nc1ccc(S(=O)(=O)N(C)C2CCN(C)CC2)cc1 (stereo not shown) | -26.7% |
| CN(C)CC(O)COc1cccc(OCC(O)CN(C)C)c1.Cl (stereo not shown) | 11.8% |
| CCOC(=O)C(Cc1c(F)cccc1F)(NC(C)=O)C(=O)OCC | 8.41% |
| Cc1ccc(C(=O)N2CCN(S(=O)(=O)c3ccc(C)cc3)CC2)cc1 | -20.1% |
| CCC(=O)Nc1sc2c(c1C(N)=O)CCN(Cc1ccccc1)C2.Cl | -53.3% |
| O=C(Cc1c(Cl)cccc1Cl)OCC(=O)N1CCN(C(=O)c2ccco2)CC1 | -14.9% |
| CCOCCCN(C(=O)c1snc(C(N)=O)c1N)C(C(=O)NC1CCCC1)c1ccc(F)cc1 (stereo not shown) | -12% |
| CCOc1ccc(CN(C)C(=O)CCl)cc1 | -1.2% |
| Clc1ccccc1-c1ccc(/C=N/n2cnnc2)o1 | -24.1% |
| O=C(Nc1cccnc1Oc1ccc(Cl)cc1)c1cccc2ccccc12 | 3.61% |
| O=C1c2ccccc2-c2onc3c(N4CCN(CCO)CC4)cc(N4CCN(C(=O)c5ccco5)CC4)c1c23 | -22.1% |
| Cn1nc(C(C)(C)C)cc1NC(=O)Nc1ccc(F)cc1F | 5.93% |
| COc1ccccc1-c1nn(-c2ccccc2)cc1C(=O)NCC(c1ccco1)N1CCCC1 (stereo not shown) | -53% |
| Cc1ccc(C)c(-c2cc(C(=O)Nc3cccnc3)c3ccccc3n2)c1 | -61% |
| O=C(CN1CCCCC1)Nc1cc(S(=O)(=O)N2CCOCC2)ccc1N1CCCC1 | 6.08% |
| CCN(CC)S(=O)(=O)c1ccc(-c2cn3ccc(C)cc3n2)cc1 | 7.52% |
| CN(C)CC(O)COC(c1ccc(Cl)cc1)c1ccc(Cl)cc1 (stereo not shown) | -75.8% |
| CCCCN(C)CCC(=O)Nc1ccc(OC)cc1OC | 5.11% |
| Cc1ncc(CO)c(/C=N/Nc2cccc(Cl)n2)c1O.Cl | 8.89% |
| Cl.Clc1cccc(-c2ccc(CNCCCN3CCOCC3)o2)c1 | -58.3% |
| COc1ccc(C)cc1NC(=S)N1CC(C)OC(C)C1 (stereo not shown) | -11.5% |

| Structure (SMILES) | hERG current change (%, negative = inhibition) at 10uM |
| --- | --- |
| COc1cccc(CNC(=O)CCCn2ncn3c(cc4occc43)c2=O)c1 | -42.9% |
| Brc1csc(C=Nc2ccc3c(c2)OCCOCCOCCOCCO3)c1 | -73.5% |
| CN1C(=O)C(=Cc2ccc(N3CCCCCC3)o2)C(=O)N(C)C1=S | 6.46% |
| CC1CC(C#N)N(N(C)C)C1=C(C#N)C#N (stereo not shown) | 11.3% |
| COc1ccc(S(=O)(=O)N(CC(N)=O)C2CCCCC2)cc1Cl | 4.39% |
| Cc1cccc(C)c1C(=NCCN(C)C)c1ccccc1.Cl | -41.3% |
| COc1ccccc1/C(O)=C(\C#N)c1nc2ccccc2[nH]1 | 15% |
| O=C(c1cccc(F)c1)N1CCN(c2cc(N3CCCCC3)c(F)cc2[N+](=O)[O-])CC1 | 0.466% |
| O=C(c1ccccc1F)N1CCN(c2ccc([N+](=O)[O-])c(N3CCOCC3)c2)CC1 | 14.2% |
| CN(Cc1ccccc1)Cc1nc2c(c(=O)n(C)c(=O)n2C)n1CCc1ccccc1 | -48.3% |
| CCOC(=O)c1c(NC(=O)c2ccco2)sc2c1CCCC2 | 4.29% |
| CCOC(=O)N1CCN(C(=O)/C(=C/c2ccc(Cl)cc2)NC(=O)c2ccccc2)CC1 | -74.7% |
| Cc1oc(-c2cccs2)nc1CN1CCC(c2ccccc2)CC1 | -66.5% |
| Cc1ccccc1S(=O)(=O)Cc1ccc(C(=O)NCCCN(C)Cc2ccccc2)o1 | -56.2% |
| CCN(C(=O)COC(=O)c1[nH]c(C)c(C(C)=O)c1C)c1c(N)n(Cc2ccccc2)c(=O)[nH]c1=O | 0.295% |
| Cc1ccc(CN2CCN(/N=C/c3cccs3)CC2)cc1 | -38% |
| COCCNC(=O)c1cccc(OC2CCN(Cc3ccc(C(C)C)cc3)CC2)c1 | -70.7% |
| COC(=O)c1cc(C(=O)OCC(=O)NC2CCCCCCC2)cc([N+](=O)[O-])c1 | -7.58% |
| O=C(N/N=C/c1ccc(O)cc1)c1cc(-c2ccccc2)nc2ccccc12 | 11.2% |
| COc1ccc(CCn2c(C)cc(C(=O)CSc3nnnn3C)c2C)cc1 | 0.08% |
| C=CCNC(=S)/N=c1/ccccn1C | -5.42% |

Reference: article PMC4336329 (PLoS ONE, 2015)
